PfM18AAP inh: PfM18AAP inhibitors, malaria aminopeptidase, primary screen, biochemical, QFRET, recombinant enzyme; M18 aspartyl aminopeptidase (Plasmodium falciparum 3D7); H-Glu-NHMec fluorogenic cleavage; inhibition, % at 7.35 µM; 290,000 tested, 1.2% active; AID 1822, 2009;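 active = inhibition above the campaign mean inhibition over all tested compounds plus 3 SD, cut at about 28% in these data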;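 note: 0% = plate median of test compound wells and 100% = 2 mM ZnCl2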
Calb FLC: C. albicans growth inhibition with fluconazole, primary screen, CaCi-2 strain, Alamar Blue fluorescence | growth inhibition, % (no concentration beside the values) | 300,000 tested, 0.57% active | AID 1979, 2009 | C. albicans CaCi-2 (fluconazole-resistant clinical isolate) + fluconazole, 48 h;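 active = growth inhibition above about 58% in most replicates, limit read from the data, passing the limit was not always enough; inconclusive = exactly half the replicates above a set limit; inactive = most replicates below a set limit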;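 note: all wells also contain fluconazole at 8 µg/ml as a sub-toxic cotreatment; 0% = median of DMSO wells and 100% = median of geldanamycin control wells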
Rin1 Abl inh: inhibitors of Rin1-Abl protein binding, primary screen, biochemical, TR-FRET. 360,000 tested, 0.4% active. inhibition, % at 7.35 µM. Tyrosine-protein kinase ABL1 (Homo sapiens) + Ras and Rab interactor 1 (Homo sapiens), …; in the data active = inhibition above about 5%, passing the limit was not always enough
Fh CTSL1 inh: Fasciola hepatica cathepsin L1 inhibitors, primary screen, counter-screen for PFM18AAP inhibitor project, biochemical, QFRET, fluorogenic peptide substrate; AID 1906, 2009; inhibition, % at 5.96 µM; recombinant F. hepatica cathepsin L1, Z-Leu-Arg-MCA fluorescence; 300,000 tested, 0.49% active;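 active = inhibition above the mean of all tested compounds plus 3 SD, set per screening campaign, cut at about 17% in these data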;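 note: 0% = plate median of test compound wells and 100% = 1 µM Z-Phe-Ala-diazomethylketone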
* hit, by the source's call; ? = inconclusive; nt = not tested or not shown. This is a sample that favours compounds with a hit; in the whole collection about 2.1% have one here.

SMILES | PfM18AAP inh | Calb FLC | Rin1 Abl inh | Fh CTSL1 inh
O=C1CSC(=S)N1c1cccc(O)c1 | -8 | -10 | -1 | nt
O=C1Nc2ccccc2N2CCCC12 (centres undefined) | 1 | 6 | nt | 71*
COc1ccc(NC(=O)NNC(=O)c2cc3ccccc3cc2O)cc1 | 17 | 86* | -1 | 0
COc1cccc(N2C(=O)N(c3ccccc3Cl)C3CS(=O)(=O)CC32)c1 (centres undefined) | 4 | -3 | -2 | 17*
CCCCCCN1C[C@H](O)[C@@H](n2cc(COC(=O)c3ccccc3)nn2)C[C@@H]1c1ccccc1 | nt | nt | -3 | nt
O=C(/C=C/c1cccs1)NC(=S)NNC(=O)c1ccccc1O | 14 | 118* | 0 | 1
CCCN(C(=O)c1cc(Cl)nc2ccccc12)C1CCS(=O)(=O)C1 (centres undefined) | nt | 15 | 1 | 4
CCS(=O)(=O)c1ccccc1C(=O)NC1CCCc2ccccc21 (centres undefined) | -5 | 1 | 5 | -2
Cc1noc(NS(=O)(=O)c2ccc(NC(=O)NC(C)(C(F)(F)F)C(F)(F)F)cc2)c1C | 0 | 3 | -2 | 2
COc1ccc(C[C@H]2CN3C(=NC[C@@H]3C(C)C)N2C[C@H](C)NC(=O)c2ccc(C)c(Br)c2)cc1 | 3 | -12 | 2 | 2
C=CCc1ccccc1OCC(O)CN1CCN(c2ccccc2F)CC1 (centres undefined) | 6 | 3 | 1 | 2
CCOc1cc(C2C3=C(CC(C)(C)CC3=O)N(CCCOC)C3=C2C(=O)CC(C)(C)C3)ccc1O | 31* | 3 | 0 | nt
O=C(CNC(=S)NC(=O)c1ccco1)c1ccccc1 | 29* | 1 | -1 | -1
COc1cc2ccccc2cc1C(=O)N(CCN(C)C)c1nc2ccc(Br)cc2s1 | -2 | 102* | -2 | 0
Cc1cccc(OC(=O)NCCOC(=O)N(O)c2ccc(Cl)cc2)c1 | 18 | -23 | 0 | 19*
COC(=O)/C(=N\Nc1ccc(Cl)cc1)Sc1nnc(-c2ccc(OC)cc2)n1C | 3 | 84* | -4 | 2
O=C(CCC1CCCCC1)NNC(=O)NC12CC3CC(CC(C3)C1)C2 | 3 | ? | -2 | 4
Cc1cccn2c(CNCCc3ccccn3)c(C(=O)N3CCOCC3)nc12 | 9 | 1 | -3 | 0
Cc1cccc(C(=O)NC(=S)NNC(=O)COc2c(C)cccc2C)c1 | 30* | 49 | 0 | -4
Cn1cc(Cc2ccc(C(=O)N3CCOCC3)cn2)c2ccccc21 | nt | nt | -4 | nt
COc1ccc(/C=C/C(=O)C2CC2)cc1COc1c(C)cccc1C | -5 | 97* | -1 | 12
CC(C)C(NC(=O)c1ccccc1F)C(=O)NCc1ccccc1 (centres undefined) | -1 | -3 | -4 | 4
CCCCNC(=O)Oc1c(Br)cc2sc(=O)oc2c1Br | 30* | nt | nt | 23*
O=C(NCC(=O)N1CCCCCCC1)c1ccco1 | nt | nt | -1 | nt
O=C(/C=C/c1ccccc1)NC(=S)Nc1ccc(N2CCOCC2)c(Cl)c1 | -1 | 111* | 6 | -2
SMILES | PfM18AAP inh | Calb FLC | Rin1 Abl inh | Fh CTSL1 inh
Cc1ccc(N2NC(C)(c3cccs3)NC2=S)cc1 (centres undefined) | 1 | 105* | 0 | 5
Cc1cc(C)c2c(CC(=O)O)c(C)[nH]c2c1 | -3 | 9 | 1 | 0
COCCCNc1nc2c(-c3cccc(C)c3)nnn2c2ccccc12 | -4 | 0 | -8 | 18*
CC(OC(=O)CCC1CCCC1)C(=O)Nc1ccccc1[N+](=O)[O-] (centres undefined) | nt | -5 | -3 | 0
C[C@H]1CN([C@@H](C)CO)C(=O)CCCn2nncc2CO[C@@H]1CN(C)Cc1ccc2c(c1)OCO2 | nt | nt | -1 | nt
COc1ccc(N/C=C2\CCOC2=O)cc1 | -1 | -31 | -1 | 2
O=C(COC(=O)CNC(=O)c1ccccc1Cl)Nc1ncc(C(F)(F)F)cc1Cl | -7 | -8 | -1 | 21*
CCOC(=O)Cc1nn(Cc2ccccc2)c(=O)c2ccccc12 | -5 | 8 | 2 | 2
COc1ccccc1N1CCN(C(=O)CN(C)S(=O)(=O)c2ccc(C)cc2)CC1 | nt | nt | -2 | nt
CSc1ccccc1NC(=O)C1CC(c2ccccc2Cl)=NO1 (centres undefined) | 0 | 9 | 0 | 0
CSc1nc(-c2ccc(C)cc2)[nH]c1S(=O)(=O)c1ccccc1 | 3 | -2 | -3 | -8
CC(C)c1ccc(C2CC(c3ccc(Br)cc3)=NN2C(N)=S)cc1 (centres undefined) | -1 | 7 | -1 | 20*
COc1ccc(CCn2c(C)cc3c(c2=O)C(c2ccc4c(c2)OCO4)C(C#N)=C(N)O3)cc1OC (centres undefined) | 13 | 109* | -2 | -4
COc1ccc(CNC(=O)c2cc3cccc(O)c3oc2=N)cc1 | 29* | 11 | 1 | -2
COc1cc(OC)cc(C(=O)OCC(=O)NC2CCCCCCC2)c1 | nt | nt | -2 | nt
Nn1c(SCC(=O)Nc2cccc(Br)c2)nnc1C1CC1 | nt | nt | 2 | nt
O=C(NNC1=C(C(=O)C(F)(F)F)CCC1)c1cccc(O)c1 | -4 | -24 | 0 | 2
COC(=O)[C@@]12CCCCN1[C@H](c1ccc(-c3ccc(OC)cc3)c(OC)c1)[C@@H]1C(=O)N(C)C(=O)[C@@H]12 | nt | nt | 3 | 3
COc1ccc(C(=O)Oc2c(CN3CCOCC3)cc(Cl)c3cccnc23)cc1 | 16 | 88* | -6 | 1
COc1cccc(OCC(O)CN2CCC(CN3C(=O)c4cccc5cccc(c45)C3=O)CC2)c1 (centres undefined) | 0 | 2 | -11 | 33*
C/C(=N\N=C1\NC(=O)C(CC(=O)NCc2ccccc2)S1)C(C)C (centres undefined) | -6 | -20 | 0 | -2
CCN(CC(=O)NC(C)(C)C)C(=O)CCl | -2 | -15 | -3 | 20*
COc1cc2c(cc1OC)CN(C(=O)c1ccc(Br)o1)CC2 | -1 | 4 | 4 | 8
O=C(Nc1cccc(N=Cc2cc(Cl)cc(Br)c2O)c1)c1ccco1 | 6 | 3 | 2 | 18*
O=C(CSc1nnc(C2COc3ccccc3O2)o1)N1CCCC1 (centres undefined) | 8 | 0 | -1 | -5
SMILES | PfM18AAP inh | Calb FLC | Rin1 Abl inh | Fh CTSL1 inh
COc1ccc(C(C)=O)cc1COC(=O)CCC(=O)c1cccs1 | nt | nt | -1 | nt
CCc1ccc(CNC(=O)CCCC(=O)n2nc(C)c3ccccc32)cc1 | -1 | 3 | 0 | 4
Cc1cc(C)nc(SCCCNCc2ccccc2)n1 | -1 | 24 | 0 | -5
COc1ccc(C)cc1NC(=O)NNC(=O)c1cc2ccccc2cc1O | 22 | 93* | 1 | 2
CC(C(=O)N1CCN(Cc2ccc3c(c2)OCO3)CC1)c1ccc([N+](=O)[O-])cc1 (centres undefined) | 7 | -11 | 2 | 18*
Cc1occc1C(=O)NNC(=O)Nc1ccc(F)cc1F | 30* | -24 | -1 | -2
NC(=S)N/N=C/c1ccc(-c2ccc([N+](=O)[O-])cc2)o1 | 42* | -8 | -4 | 22*
Cc1ccccc1NC(=O)/C=C1\SC(=O)NC1=O | 14 | -17 | 3 | 0
